CCHF vOTU inh-1 – CCHFV vOTU protease inhibitors, primary screen, biochemical, Pep-AMC substrate, fluorescence; inhibition, % at 11.5 µM; hit rate 0.55% among 370,000; Crimean-Congo hemorrhagic fever virus L polyprotein viral ovarian tumor (vOTU) protease …; AID 651958, 2012
VHR inh abs – VHR1 phosphatase inhibitors, primary screen, biochemical, absorbance, uHTS | inhibition, % at 13.3 µM | Dual specificity protein phosphatase 3 (Homo sapiens), P51452 | recombinant VHR phosphatase, pNPP absorbance | hit rate 0.52% among 290,000 | AID 1654, 2009; in the data active = inhibition above about 50%
Target sequence (P51452 whole entry, looked up): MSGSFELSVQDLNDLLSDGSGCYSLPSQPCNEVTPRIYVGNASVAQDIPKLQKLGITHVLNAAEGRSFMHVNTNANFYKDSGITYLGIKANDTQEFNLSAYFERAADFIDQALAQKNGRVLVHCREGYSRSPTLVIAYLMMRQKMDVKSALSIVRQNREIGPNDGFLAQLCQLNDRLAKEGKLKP
BJeLR lethal – MLPCN primary cell-based screen for lethality selective to Ras in HRASV12 cells | BJeLR (HRASV12) viability, CellTiter-Glo ATP luminescence, 48 h | inhibition, % (test concentration not listed) | hit rate 0.17% among 300,000 | AID 1554, 2009; in the data active = inhibition above about 50%
MazEF act – activators of E. coli MazEF toxin-antitoxin RNase, primary screen, biochemical, fluorescence, uHTS. Endoribonuclease toxin MazF (Escherichia coli (strain K12)), P0AE70. FAM/BHQ RNA-DNA oligo cleavage fluorescence, 5 h. activation, % at 20 µM. hit rate 0.32% among 350,000. AID 504720, 2011; in the data active = activation above about 50%
Target sequence (P0AE70 whole entry, looked up): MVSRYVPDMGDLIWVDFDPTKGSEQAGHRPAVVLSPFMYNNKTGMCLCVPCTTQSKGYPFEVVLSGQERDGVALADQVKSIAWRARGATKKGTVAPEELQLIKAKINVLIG
3CLpro inhibitor – SARS-CoV 3CLpro protease inhibitors, primary screen, biochemical, quenched FRET. recombinant SARS-CoV 3CLpro, quenched FRET peptide cleavage. inhibition, % at 6 µM. hit rate 0.14% among 290,000. AID 1706, 2009; in the data active = inhibition above about 12%
CCHF vOTU inh-2 – CCHFV vOTU protease inhibitors, confirmation, biochemical, Pep-AMC substrate, fluorescence; Recombinant CCHFV vOTU; inhibition, % at 11.5 µM; hit rate 17% among 1,900; AID 686976, 2013; shares compounds with CCHF vOTU inh-1
Numbers stand for hits; n = inactive; x = not tested or not shown. An excerpt weighted towards active compounds, which were near 1.4% of everything screened. Cut-off read from the data, not from the text of the source, unless noted: active = inhibition above about 30%; inactive = the rest.

SMILES	CCHF vOTU inh-1	VHR inh abs	BJeLR lethal	MazEF act	3CLpro inhibitor	CCHF vOTU inh-2
C=CCn1c(COc2ccc(C)cc2)nnc1SCC(=O)Nc1cc(Cl)cc(Cl)c1	n	x	x	x	x	x
COc1ccccc1C(=O)NC1CCCCN(Cc2ccc(C)cc2)C1=O (stereo not drawn)	n	x	x	x	x	x
CCCCc1c(-c2ccccc2OC)ncn1Cc1ccc(F)cc1F	33.3	x	x	x	x	n
Cc1ccc(C(=O)NC2CCCCN(Cc3cccc(F)c3)C2=O)cc1 (stereo not drawn)	n	x	x	x	x	x
Clc1ccc(-c2nnc3sc(-c4ccc(Br)o4)nn23)c(Cl)c1	n	n	n	n	n	x
COc1ccccc1N/N=C(\C#N)C(=N)N1CCOCC1	n	n	n	n	n	x
COC(=O)c1ccc(OC)c(-c2c(OC)cc(OC)cc2OC)c1	n	n	n	n	n	x
CCC(=O)NC(c1cccs1)c1cc([N+](=O)[O-])c2cccnc2c1O (stereo not drawn)	38	n	n	n	n	33
CC(CCc1ccccc1)NC(=O)c1ccc(NC(=O)c2ccccc2)cc1 (stereo not drawn)	32.1	n	n	n	n	n
O=C(/C=C/c1cccc(Cl)c1)OCC(=O)c1ccc[nH]1	35	x	x	n	x	n
Cc1cc(N2CCN(Cc3ccccc3)CC2)n2nc(C)nc2n1	n	x	x	x	x	x
Cc1ccc(Cl)cc1N1CCN(C(=O)COc2ccc3c(c2)CCC3)CC1	30.4	n	n	n	n	n
CCO[C@H]1OC(C(=O)Nc2ccccc2)=C[C@@H](c2ccc(C(F)(F)F)cc2)[C@@H]1CCCO	32	n	n	n	n	n
COCCn1c(SCC(=O)NCC2CCCO2)nc2c(c1=O)SC(C)C2 (stereo not drawn)	31.8	n	n	n	n	n
Cc1cccc(NS(=O)(=O)c2ccc(C3CCCCC3)cc2)c1	n	n	n	n	n	x
O=C(/C=C/c1ccccc1Cl)OCC(=O)c1ccc[nH]1	n	x	x	n	x	x
CCc1cc[n+](C2=C([O-])c3ccccc3C(=O)/C2=N\S(=O)(=O)c2cccs2)cc1	105	n	n	n	n	103
Cc1cc(C(=O)Nc2ccc(N3CCOCC3)cc2)c2ccccc2n1	n	n	n	n	n	x
Cc1nc2ccc(S(=O)(=O)NCC(=O)N(C)Cc3ccccc3F)cc2s1	n	x	x	x	x	x
O=C(OC12CCCN(C1)/C(=C/c1ccc(Cl)cc1)C2)c1ccco1 (stereo not drawn)	n	x	x	x	x	x
O=C(NC(=S)Nc1ccccc1N1CCCC1)c1ccccc1Br	34	n	n	x	n	30
Cc1cccc(Cn2cc(CN3CC(N(C)CCCOC(=O)c4cc5ccccc5o4)CS3(=O)=O)nn2)c1 (stereo not drawn)	n	x	x	x	x	x
N#CCC[C@@H]1CC[C@]2(CCCN(C(=O)C3CCCC3)C2)O1	n	x	x	x	x	x
CCOC(=O)COc1ccc(S(=O)(=O)N2CCN(c3ccc(OC)cc3)CC2)cc1	30.3	n	n	n	n	n
COc1cccc(/C=N/Nc2ccnc(=O)[nH]2)c1O	31	n	n	n	n	n
O=C(CCc1ccc(S(=O)(=O)N2CCOCC2)cc1)Nc1ccc(F)c(F)c1F	35	x	x	n	x	n
Cn1cc(/C=C2\SC(=S)N(NC(=O)c3ccccc3Cl)C2=O)c2ccccc21	31	n	x	n	n	n
Cc1ccccc1-n1c(/C=C/c2ccccn2)nc2ccccc2c1=O	31.6	n	n	n	n	n
CCC(C)CNC(=O)CSc1nnc(-c2cccnc2)n1C1CCCCC1 (stereo not drawn)	n	x	x	x	x	x
COc1ccc2ccccc2c1C=Nn1c(-c2cc(-c3ccccc3)n[nH]2)n[nH]c1=S	n	x	x	x	x	x
